Data as given in PubChem BioAssay (NCATS).
Records with an inconclusive call do not appear. Values without a mark were called inactive. The source made the active and inactive calls. Calls come from the whole dose curve; as a rule, active = well fitted inhibition curve with a large enough effect; inconclusive = small, poorly fitted or top-dose-only effect; inactive = flat fitted curve, though single readings scatter.

Test system: HEK293
Test: Cytotoxic Profiling of Annotated Libraries Using Quantitative High-Throughput Screening (AID 1296008); note: nearly all actives have a fitted effect of over 60% in size
Details: Five cell lines viability, CellTiter-Glo ATP luminescence, 48-72 h; max response: hits give low values
Source text: Cell-based phenotypic screening is a commonly used approach to discover biological pathways, novel drug targets, chemical probes and high-quality hit-to-lead molecules. Many hits identified from high-throughput screening campaign are ruled out through a series of follow-up potency, selectivity/specificity, and cytotoxicity assays. Prioritization of molecules with little or no cytotoxicity for a more in-depth downstream evaluation influence the future direction of projects, so cytotoxicity profiling of the screening libraries at early stage is essential for increasing the likelihood of candidate success. […] For the annotated library, we also examined the primary targets and mechanistic pathways regularly associated with cell death. To our knowledge, this is the first study to use high-throughput screening to profile large libraries for cytotoxicity assessment in both normal and cancer cell lines. In summary, the results generated here constitutes a valuable resource for the scientific community and provides insight on identifying cytotoxic compounds with particular mechanisms of action, and prioritizing compounds with suitable cytotoxicity profile for further evaluation.
A pintool (Kalypsys) was used to transfer 23 nL of compound solution to the 1536-well assay plates. After 48 or 72 hr incubation at 37 degree Celsius, 5% CO2 and 95% humidity, 2.5 uL of CellTiter-Glo (Promega) was dispensed into each well using a dispenser (Aspect Automation, St. Paul, MN) with solenoid valves (Lee Valves, Westbrook CT). Plates were left at room temperature for 10 min before imaging the ATP-coupled luminescence using a ViewLux microplate imager (PerkinElmer, Waltham, MA).
% is set by controls: 0 for no effect and ±100 for the full control effect.

First: CC(C)(O)C1OC1C1=CC(=O)C2(C)OC2C1O (stereo not given)
Second: CC1(CO)CCCC2(C)C3COC(=O)C3=CC(O)C12 (stereo not given)
The max response of the first is higher: -1.71% for the first, -8.01% for the second.

First: O=C1OC(c2ccc(O)cc2)C(O)=C1Cc1ccccc1 (stereo not given)
Second: O=C(O)[C@H](Cc1ccccc1)Oc1ccc(-c2ccccc2)cc1
The max response of the first is lower: 0.741% for the first, 4.06% for the second.

First: CC1(C)CC[C@]2(C(=O)O)CC[C@]3(C)C(=CCC4[C@@]5(C)C(=O)C[C@H](O)[C@@](C)(CO)C5CC[C@]43C)[C@@H]2C1 (stereo not given in full)
Second: CC1(C(=O)O)CCCC2(C)C3CC4C5CC3(CCC12)CC45C (stereo not given)
The max response of the first is higher: 3.17% for the first, 2.22% for the second.

Going from `C=C1CC[C@@H]2[C@@](C)(CO[C@@H]3O[C@H](CO)[C@@H](O)[C@H](O)[C@H]3O)[C@H](O)CC[C@@]2(C)[C@@H]1CC/C(C)=C/CO[C@@H]1O[C@H](CO)[C@@H](O)[C@H](O)[C@H]1O` to `C=C1CC[C@H]2[C@@](C)(CCC(OC3OC(CO)C(O)C(O)C3O)[C@@]2(C)CO)C1C(=O)CC1=CCOC1=O` (stereo not given in full), the max response falls from -9.45% to -9.97%.

First: COc1cc(C2Oc3c(OC)cc(CCCO)cc3C2CO)ccc1O (stereo not given)
Second: COc1ccc(O[C@@H]2O[C@H](CO)[C@@H](O)[C@H](O)[C@H]2O)cc1OC
The max response of the first is higher: 3.43% for the first, 3.27% for the second.

First: C=CC(C)(C)C12Nc3c(ccc4c3OC(C)(C)C=C4)C1(O)CC1C(=O)N3CCCC3C(=O)N12 (stereo not given)
Second: CC(=O)OC1CC2C(C)(C)C(=O)C=CC2(C)C2CC(=O)C3=C(CCC3C3=CC(O)OC3=O)C12C (stereo not given)
The max response of the first is lower: -7.42% for the first, 2.36% for the second.

First: NC[C@H]1CCC[C@@H](CNC(=O)[C@@H](Cc2c[nH]c3ccccc23)NC(=O)N2CCC3(C=Cc4ccccc43)CC2)C1
Second: OCC(O)C(c1c[nH]c2ccccc12)c1c[nH]c2ccccc12 (stereo not given)
The max response of the first is higher: -6.44% for the first, -8.71% for the second.

First: CCN=C1N[C@@H]2[C@@H](O)[C@H](O)[C@@H](CO)O[C@@H]2S1
Second: C/C=C1/[C@H](O[C@@H]2O[C@H](CO)[C@@H](O)[C@H](O)[C@H]2O)OC=C(C(=O)OC)[C@H]1CC(=O)OCCc1ccc(O)c(O)c1
The max response of the first is higher: -6.92% for the first, -8.69% for the second.

First: CC(=O)OCC1OC(OC2COC(OC3COC(OC4C(OC5C(CO)OC(OC6CCC7(C)C(CCC8(C)C7CC=C7C9CC(C)(C)CCC9(C(=O)OC9OC(CO)C(O)C(O)C9OC9OCC(OC%10OCC(O)(CO)C%10O)C(O)C9O)C(O)CC78C)C6(C)C)C(O)C5O)OCC(O)C4O)C(O)C3O)C(O)C2O)C(OC(=O)/C=C/c2ccccc2)C(O)C1OC(C)=O (stereo not given)
Second: C/C=C(\C)C(=O)OC[C@H]1O[C@@H](O[C@H]2[C@@H](O[C@H]3O[C@H](COC(=O)/C(C)=C/C)[C@@H](O)[C@H](O)[C@H]3O[C@@H]3O[C@H](COC(=O)/C(C)=C/C)[C@@H](O)[C@H](OC(=O)/C(C)=C/C)[C@H]3O)O[C@H](COC(=O)/C(C)=C/C)[C@@H](O)[C@@H]2O)[C@H](O)[C@@H](O)[C@@H]1O
The max response of the first is lower: -18.2% for the first, -2.95% for the second.

First: CC(=O)O[C@H]1C[C@@H](O)C(C)(C)C2C[C@@H](OC(C)=O)[C@@]3(C)C4=CCC(C(CO)CC(O)C5OC5(C)C)[C@]4(C)CCC3[C@]21C (stereo not given in full)
Second: C=C[C@@]1(C)CCC2=C([C@H]1OC(C)=O)[C@H](OC(C)=O)CC1[C@](C)(C(=O)OC)CC[C@H](OC(C)=O)[C@]21C (stereo not given in full)
The max response of the first is lower: -1% for the first, 0.95% for the second.

Compared with `O=C(NCCN1CCCC1)c1cc(-c2ccc(CN3CCOCC3)cc2)nc2ccc(F)cc12`, `CN1CCN(c2nc(-c3ccc(C(=O)NC4(C(=O)NCC#N)CCCCC4)cc3)cs2)CC1` is lower in max response: 2.05% for the first, -8.37% for the second.

Compared with `C=C1CC[C@@H]2C(C)(C)CCC[C@@]2(C)[C@@H]1CC/C(=C/C(=O)OC)COC(C)=O`, `CC(=O)OC/C(=C/C(=O)O)CC[C@@H]1C(C)=CC(=O)[C@@H]2C(C)(C)CCC[C@@]12C` is higher in max response: -16.3% for the first, -0.879% for the second.

First: O=[N+]([O-])c1cc(Cl)ccc1S(=O)(=O)N1CCN(Cc2ccccc2)CC1
Second: CS(=O)(=O)c1ccccc1N1CCN(c2nc3c(c(=O)[nH]2)CSCC3)CC1
The max response of the first is lower: -21.3% for the first, 1.58% for the second.

First: C=C1C(O)CCC2(C)CC3(OC)OC(=O)C(C)=C3CC12 (stereo not given)
Second: C=C1CCC(OC(C)=O)C2(C)CC3OC(=O)C(C)=C3CC12 (stereo not given)
The max response of the first is higher: 0.468% for the first, -10.1% for the second.

First: C/C=C/C(=O)OC1/C=C/C(O)C(OC(C)=O)CCC(=O)OC1C (stereo not given)
Second: CC1=C2C(=O)C=C(CO)C2[C@H]2OC(=O)[C@H](C)[C@@H]2[C@@H](OC(=O)Cc2ccc(O)cc2)C1 (stereo not given in full)
The max response of the first is higher: 3.73% for the first, -2.2% for the second.

First: CC1(C)CCC[C@]2(C)C1CC=C(CO)[C@H]2CC/C(=C/CO)CO (stereo not given in full)
Second: CC(C)c1cc2c(c(O)c1O)[C@@]13CCCC(C)(C)C1[C@@H](O)[C@@H]2OC3=O (stereo not given in full)
The max response of the first is lower: -9.82% for the first, -8.48% for the second.

First: COc1cccc(Cn2ncc3c4sc(S(C)=O)cc4n(C)c3c2=O)c1 (stereo not given)
Second: CCCC1=CC2=C(CO1)C(=O)C(C)(O)C(OC(=O)c1c(C)cc(OC)cc1O)C2 (stereo not given)
The max response of the first is lower: -7.28% for the first, -3.53% for the second.

Going from `O=C(OCC1OC(Oc2ccc(O)cc2COC(=O)C2(O)C(O)CCC(=O)C2OC(=O)C2C=CCC2)C(OC(=O)C2C=CCC2)C(O)C1O)C1C=CCC1` (stereo not given) to `CC1CC(=O)C2C(O)(C1)CC(O)C13OC1c1c(O)cccc1C(=O)C23O` (stereo not given), the max response falls from -10.5% to -12.4%.

First: CC[C@H]1OC(=O)[C@H](C)[C@@H](O[C@H]2C[C@@](C)(OC)[C@@H](O)[C@H](C)O2)C(C)[C@@H](O[C@@H]2O[C@H](C)C[C@H](N(C)C)[C@H]2O)[C@](C)(O)C[C@@H](C)CN(C)[C@H](C)[C@@H](O)[C@]1(C)O (stereo not given in full)
Second: CC(C)C1NC(=O)C(CC2(O)c3ccccc3N3C(=O)C(Cc4ccccc4)NC32)NC1=O (stereo not given)
The max response of the first is higher: 1.9% for the first, -4.45% for the second.

With `COc1cc(/C=C/C(=O)O[C@H]2C[C@@H]3C(C(=O)O)=CO[C@@H](O[C@@H]4O[C@H](CO)[C@@H](O)[C@H](O)[C@H]4O)[C@@H]3[C@H]2C)ccc1O` the outcome was “inactive”.
`C=C[C@H]1[C@H](O[C@@H]2O[C@H](CO)[C@@H](O)[C@H](O)[C@H]2O)OC=C2C(=O)N3Cc4c([nH]c5ccccc5c4=O)[C@@H]3C[C@H]21` was tested, and the outcome was “inactive”.
